Measurements published in the supplement of paper PMC10646978.
± gives the standard deviation.

Assays:
Conditions in all cases: modulator concentration 10 µM
[1] = system: RAW-Dual (murine macrophage reporter line); assay: NF-kB reporter (SEAP) activity fold change vs agonist alone; higher = enhanced NF-kB activity
Outline: (§1)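 Overnight stimulation with a PRR agonist followed pre-incubation for 1 hour at 37 °C with compound at 10 μM final. This was done in RAW-Dual murine macrophage reporter cells seeded at 50 000 per well in 384-well plates. NF-κB (SEAP, QUANTI-Blue absorbance at 620 nm) and IRF (Lucia luciferase, QUANTI-Luc luminescence) were read from the supernatant. Each reporter's fold change relative to the mean agonist-only control on the same plate was averaged over replicate plates.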

[2] = system: RAW-Dual (murine macrophage reporter line); assay: IRF reporter (Lucia luciferase) activity fold change vs agonist alone; higher = enhanced IRF activity
Outline: as §1

[3] = system: RAW-Dual (murine macrophage reporter line); assay: viability score (confluency relative to resting cells, overnight) (fraction); higher = more viable, active = viable (0.7 or more)
Outline: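 Confluency was the readout: RAW-Dual macrophages were imaged with IncuCyte after an overnight exposure to compound at 10 μM final. IncuCyte software produced two masks over all imaged wells. The viability score expresses confluency against resting cells, and both masks had to exceed 70% of resting cells for a compound to meet the cutoff.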

[4] = agonist: CpG ODN 1826 0.5 ug/mL

Row | SMILES | NF-kB reporter [1, 4] | NF-kB reporter ([1]; agonist: LPS 0.1 ug/mL) | NF-kB reporter ([1]; agonist: MPLA […]) | IRF reporter ([2]; agonist: 3'3'-cGAMP 10 ug/mL) | IRF reporter ([2]; agonist: LPS 0.1 ug/mL) | IRF reporter ([2]; agonist: MPLA […]) | viability score [3]
1 | NC(=O)CN1CC(O)CC1=O (stereo unspecified) | 1.04 ± 0.079 | 1.04 ± 0.051 | 1 ± 0.03 | 0.961 ± 0.081 | 1.02 ± 0.082 | 0.954 ± 0.097 | 0.996 (active)
2 | Cc1ccc(-c2nn(-c3ccccc3)cc2C=C2C(=O)NC(=O)NC2=O)o1 | 1 ± 0.094 | 1.07 ± 0.066 | 1 ± 0.08 | 1.01 ± 0.037 | 1.42 ± 0.23 | 1.16 ± 0.072 | 1.01 (active)
3 | O=C(CCCN1CCC(n2c(=O)[nH]c3ccccc32)CC1)c1ccc(F)cc1 [Prestw-484] | 0.641 ± 0.18 | 1.11 ± 0.096 | 1.02 ± 0.097 | 0.851 ± 0.035 | 1.1 ± 0.12 | 1.33 ± 0.14 | 1 (active)
4 | ClC(Cl)=C(c1ccc(Cl)cc1)c1ccc(Cl)cc1 | 1.14 ± 0.36 | 1.03 ± 0.068 | 1.07 ± 0.11 | 0.961 ± 0.055 | 1.12 ± 0.12 | 1.25 ± 0.12 | 0.714 (active)
5 | COc1ccc(CNCCc2c[nH]c3ccccc23)cc1C | 0.373 ± 0.058 | 0.574 ± 0.054 | 1.22 ± 0.06 | 0.782 ± 0.08 | 1.04 ± 0.052 | 2.55 ± 0.19 | 0.154 (inactive)
6 | COc1cc(OC)c(OC)cc1C=O | 1.08 ± 0.3 | 1.04 ± 0.082 | 1.02 ± 0.067 | 0.794 ± 0.027 | 1.02 ± 0.11 | 0.99 ± 0.22 | 0.992 (active)
7 | O=C(O)c1nn(Cc2ccc(Cl)cc2Cl)c2ccccc12 | 0.833 ± 0.12 | 0.959 ± 0.14 | 0.943 ± 0.055 | 0.926 ± 0.033 | 1.04 ± 0.25 | 1.06 ± 0.18 | 1 (active)
8 | CCC1(c2ccccc2)C(=O)N(Cc2ccccc2)C(=O)N(Cc2ccccc2)C1=O | 0.516 ± 0.03 | 1.08 ± 0.1 | 0.967 ± 0.056 | 1.17 ± 0.093 | 1.25 ± 0.14 | 1.18 ± 0.11 | 1.01 (active)
9 | CCC1(C)CC(CCNCc2ccccc2)(c2ccc(C)cc2)CCO1 (stereo unspecified) | 0.701 ± 0.29 | 1.15 ± 0.099 | 1.19 ± 0.18 | 0.57 ± 0.018 | 1.38 ± 0.14 | 1.76 ± 0.31 | 0.547 (inactive)
10 | N=C(N)NOCCC(N)C(=O)O (stereo unspecified) | 1.02 ± 0.076 | 1 ± 0.058 | 1.02 ± 0.03 | 0.979 ± 0.057 | 0.938 ± 0.12 | 0.931 ± 0.13 | 0.998 (active)
11 | CCn1cc(C(=O)O)c(=O)c2c(N)c(F)c(N3CCNCC3)c(F)c21 | 0.952 ± 0.067 | 1.09 ± 0.068 | 0.859 ± 0.073 | 0.972 ± 0.033 | 1.47 ± 0.14 | 1.2 ± 0.2 | 0.998 (active)
12 | CC12CC1(C)C(=O)N(c1cc(Cl)cc(Cl)c1)C2=O (stereo unspecified) | 1.06 ± 0.092 | 1.1 ± 0.097 | 0.96 ± 0.045 | 0.942 ± 0.085 | 1.11 ± 0.081 | 1.18 ± 0.17 | 1 (active)
13 | CC(=O)OC1CCC2(C)C(CCC3C4CCC(=O)C4(C)CCC32)C1 (stereo unspecified) | 1.22 ± 0.29 | 1.06 ± 0.054 | 1.02 ± 0.089 | 0.939 ± 0.032 | 1.21 ± 0.19 | 1.11 ± 0.18 | 1.01 (active)
14 | CCN(CC)CCOC(=O)C(O)(c1ccccc1)c1ccccc1.Cl | 1.16 ± 0.16 | 1.04 ± 0.41 | 0.923 ± 0.066 | 1.38 ± 0.043 | 1.03 ± 0.3 | 1.44 ± 0.11 | 0.98 (active)
15 | CC(=O)C1CCC2C3CCC4CC(O)CCC4(C)C3CCC12C (stereo unspecified) | 1.17 ± 0.28 | 1.16 ± 0.097 | 1.02 ± 0.079 | 0.858 ± 0.034 | 1.2 ± 0.19 | 1.38 ± 0.13 | 0.985 (active)
16 | Cc1ccc(C)c2sc(N3CCN(C)CC3)nc12.Cl | 0.743 ± 0.18 | 1.02 ± 0.18 | 1.07 ± 0.071 | 0.92 ± 0.032 | 1.04 ± 0.14 | 1.19 ± 0.22 | 0.976 (active)
17 | OCC(O)Cc1ccc2c(c1)OCO2 (stereo unspecified) | 1.02 ± 0.096 | 0.831 ± 0.062 | 0.906 ± 0.093 | 0.988 ± 0.031 | 1.37 ± 0.19 | 1.53 ± 0.25 | 0.994 (active)

Row | SMILES | NF-kB reporter [1, 4] | NF-kB reporter ([1]; agonist: LPS 0.1 ug/mL) | NF-kB reporter ([1]; agonist: MPLA […]) | IRF reporter ([2]; agonist: 3'3'-cGAMP 10 ug/mL) | IRF reporter ([2]; agonist: LPS 0.1 ug/mL) | IRF reporter ([2]; agonist: MPLA […]) | viability score [3]
18 | C[C@@H]1CC[C@H]2[C@@H](C)C(=O)O[C@@H]3O[C@@]4(C)CC[C@@H]1[C@]32OO4 | 0.961 ± 0.086 | 0.916 ± 0.052 | 1.11 ± 0.11 | 1.04 ± 0.048 | 1.13 ± 0.065 | 1.17 ± 0.099 | 0.985 (active)
19 | O=C1NC(=O)N(c2ccccc2F)C(=O)C1=Cc1cc(Cl)ccc1OCc1ccc([N+](=O)[O-])cc1 | 0.892 ± 0.071 | 1.05 ± 0.078 | 0.744 ± 0.045 | 0.741 ± 0.018 | 0.972 ± 0.087 | 0.855 ± 0.16 | 1.01 (active)
20 | CC(C)c1ccc2c(c1O)CCC1C3=C(CCC21C)C(=O)OC3 (stereo unspecified) | 0.921 ± 0.072 | 0.815 ± 0.11 | 0.986 ± 0.093 | 0.939 ± 0.029 | 1.11 ± 0.19 | 1.23 ± 0.26 | 1.03 (active)
21 | COc1ccc(OC)c(C=C2C(=O)NC(=O)NC2=O)c1 | 1.15 ± 0.12 | 0.845 ± 0.061 | 1.12 ± 0.061 | 0.99 ± 0.17 | 0.995 ± 0.05 | 1.01 ± 0.16 | 0.995 (active)
22 | COc1cc2c(cc1OC)C1C(=O)c3ccc4c(c3OC1CO2)CC(C(C)C)O4 (stereo unspecified) | 1.11 ± 0.19 | 1.48 ± 0.12 | 2.31 ± 0.18 | 0.857 ± 0.06 | 1.89 ± 0.32 | 2.1 ± 0.4 | 0.976 (active)
23 | CCOC(=O)c1ccccc1-c1ccc(C=C2C(=O)NC(=O)N(c3ccccc3C)C2=O)o1 | 0.727 ± 0.082 | 0.444 ± 0.025 | 0.358 ± 0.051 | 0.655 ± 0.023 | 0.631 ± 0.096 | 0.321 ± 0.088 | 0.0805 (inactive)
24 | COc1cc(C2c3cc4c(cc3C(O)C3COC(=O)C23)OCO4)cc(OC)c1OC (stereo unspecified) | 1.37 ± 0.41 | 0.807 ± 0.077 | 1.08 ± 0.1 | 0.688 ± 0.021 | 1.19 ± 0.17 | 1.51 ± 0.22 | 0.967 (active)
25 | COc1ccccc1CC(=O)N1CCN(Cc2cnnn2-c2ccccc2F)CC1 | 0.894 ± 0.048 | 0.985 ± 0.084 | 1.15 ± 0.065 | 1.16 ± 0.093 | 1.14 ± 0.19 | 1.11 ± 0.46 | 1.01 (active)
26 | COc1cc2c(c(OC)c1OC)-c1ccc(OC)c(=O)cc1[C@@H](NC(C)=O)CC2 | 2.45 ± 0.12 | 1.8 ± 0.14 | 2.47 ± 0.11 | 0.0843 ± 0.011 | 1.5 ± 0.13 | 1.91 ± 0.42 | 0.687 (inactive)
27 | Cc1cc(OC(=O)C2CCCCC2)c2c3c(c(=O)oc2c1)CCC3 | 0.947 ± 0.094 | 1.01 ± 0.063 | 0.968 ± 0.058 | 0.948 ± 0.042 | 1.29 ± 0.13 | 1.13 ± 0.07 | 1.01 (active)
28 | CN1CC(CNC(=O)OCc2ccccc2)CC2c3cccc4c3c(cn4C)CC21 (stereo unspecified) | 1.02 ± 0.065 | 0.966 ± 0.11 | 0.963 ± 0.08 | 0.986 ± 0.034 | 1.43 ± 0.14 | 1.2 ± 0.18 | 0.997 (active)
29 | CC(NC(C)(C)C)C(=O)c1cccc(Cl)c1.Cl (stereo unspecified) | 0.906 ± 0.1 | 1.09 ± 0.11 | 0.99 ± 0.048 | 0.986 ± 0.065 | 0.955 ± 0.1 | 0.904 ± 0.14 | 0.998 (active)
30 | CC[N+]1(C)CCCC(OC(=O)C(O)(c2ccccc2)c2ccccc2)C1 (stereo unspecified) [Prestw-760] | 0.921 ± 0.061 | 0.955 ± 0.092 | 0.966 ± 0.073 | 0.952 ± 0.038 | 1.13 ± 0.09 | 0.973 ± 0.18 | 0.994 (active)
31 | O=C(NCCN1CCN(c2ccccc2)CC1)c1ccc(F)cc1 | 1 ± 0.081 | 1.04 ± 0.051 | 1.03 ± 0.026 | 1.1 ± 0.18 | 0.94 ± 0.045 | 0.83 ± 0.084 | 1 (active)
32 | CCOc1cc(C=C2C(=O)NC(=O)NC2=O)ccc1OCc1c(Cl)cccc1Cl | 1.06 ± 0.091 | 1.01 ± 0.07 | 0.938 ± 0.11 | 1.07 ± 0.038 | 1.35 ± 0.11 | 1.2 ± 0.14 | 1.01 (active)
33 | CC[C@@]1(O)C(=O)OCc2c1cc1n(c2=O)Cc2cc3ccccc3nc2-1 [Prestw-200] | 1.33 ± 0.23 | 1.75 ± 0.17 | 2.95 ± 0.72 | 3.06 ± 0.081 | 2.05 ± 0.42 | 2.66 ± 0.37 | 0.768 (active)
